Screens from PubChem.
KCNQ2 block: inhibitors of rat KCNQ2 potassium channel | O88943 | CHO-K1 KCNQ2, FluxOR thallium flux, 20 min; hits give low values | B-score at 10 µM | 310,000 compounds, 1.1% hits | AID 2156;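 active means fluorescence ratio B-score at most minus 3 library SDs, with starting brightness B-score within 2 library SDs, cut at about -5.5 in these data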
KCNQ2 enhance: KCNQ2 (rat) channel potentiation; O88943; CHO-K1 KCNQ2, FluxOR thallium flux fluorescence; hits give high values; B-score at 10 µM; 310,000 compounds, 0.54% hits; AID 2239;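 active means fluorescence ratio B-score at least 3 SD of library B-scores, with initial fluorescence B-score within 3 of them, cut at about 5.3 in these data; same plate scores as AID 2156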;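 further: B-score of peak minus minimum over baseline fluorescence ratio after K+ and Tl+ stimulus; positive B-score means potentiation of KCNQ2 with more thallium influx and brighter signal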
Hits are given with their value; . = inactive; / = no result shown. This is a sample that favours compounds with a hit; in the whole collection about 1.6% have one here.

SMILES	KCNQ2 block	KCNQ2 enhance
N/C(=N\c1nc2ccccc2o1)NC(=O)c1ccccc1Br	.	/
Cc1ccc(S(=O)(=O)/N=c2\ccc(Cl)cn2C(F)F)cc1	.	/
CC1CCN(CCNC(=S)Nc2ccc(Cl)cc2)CC1	.	/
COc1ccc(NC(=O)CN2C(=O)NC(C)(c3ccccc3)C2=O)cc1Cl (stereo not given)	.	/
COc1ccc(Cl)cc1Nc1ncnc2sc(C)c(S(=O)(=O)N3CCC(C)CC3)c12	-6.69	.
Cc1cccc(OCc2nnc(SCC(=O)N3CCCC3)o2)c1	.	/
COCCn1cc(C(=O)N2CCC(C)CC2)c2c3ccccc3n(C)c2c1=O	-5.66	.
CSc1ccc(CN(C)C(=O)C(Cc2ccccc2)NC(=O)c2ccccc2)cc1 (stereo not given)	-5.5	.
c1ccc2c(c1)CCN(c1ncnc3c1[nH]c1ccccc13)C2	.	/
CC1(C)NC(=O)N(CC(=O)Nc2nc(-c3ccc(F)cc3)cs2)C1=O	.	.
COc1ccc(OCC(=O)Nc2c(C(=O)N(CCN(C)C)Cc3ccco3)oc3ccccc23)cc1	.	/
O=C(CCS(=O)(=O)c1ccc(Br)cc1)NCc1ccco1	.	.
CCCN1C(=O)/C(=C/c2ccc(C)s2)SC1=Nc1ccc(OC)cc1	-6.17	.
COC1(OC)N=C(N)C2(C#N)C(c3ccc(F)cc3)C12C#N (stereo not given)	.	.
Cc1cccc(/C=N/NC(=O)c2cc(Br)ccc2OCc2ccccc2)n1	-5.9	.
Cc1ccsc1C(=O)N1CC=C(c2ccccc2)CC1	.	/
COc1cccc(CN2CC(C(=O)NCCc3ccc(C)o3)CCC2=O)c1 (stereo not given)	.	/
Cc1cccc(NC(=S)NCc2ccc3c(c2)OCO3)c1	.	.
Cn1cnnc1SCCC(=O)Nc1ccc(Cl)cc1	.	.
CN(Cc1c(F)cccc1Cl)C(=O)c1ccc(NS(=O)(=O)c2ccc3[nH]c(=O)[nH]c3c2)cc1	.	/
CCC(=O)N1CCc2cc(S(=O)(=O)CCC(=O)Nc3ccc(OC)c(OC)c3)ccc21	.	.
Cc1cccc(N2CCN(C(=O)C(C)n3nc(C)n4c(cc5occc54)c3=O)CC2)c1C (stereo not given)	-6.11	.
C[C@@H](C(=O)NCCc1ccccc1F)N1C(=O)N2CCc3c([nH]c4ccccc34)[C@@]2(C)C1=O	.	/
Cc1cc(Oc2ccc(C(C)(C)C)cc2)nc(N2CCOCC2)n1	-6.2	.
Cc1cc(C(=O)CSc2nc3ccc(Cl)cc3[nH]2)c(C)n1Cc1ccco1	.	/
SMILES	KCNQ2 block	KCNQ2 enhance
Oc1ccc2ccccc2c1CN1CCN(c2ccccc2F)CC1	.	13
COc1cccc(N=Nc2c(N)[nH]n3c(=O)c4c(nc23)CCCC4)c1	.	.
Cc1ccc(NC(=O)CN(c2ccc(Cl)cc2)S(=O)(=O)c2cc([N+](=O)[O-])ccc2Cl)c(C)c1	-7.87	.
COc1cc(C)nc(N(Cc2ccccc2)S(=O)(=O)c2ccccc2)n1	.	/
Cc1ccc(-c2ccc(C(=O)Nc3ccccc3)o2)c2ccccc12	-5.7	.
O=C(Nc1ccccc1N1CCOCC1)c1cc2ccccc2o1	.	/
Cc1ccc(C)c(N2CCN(S(=O)(=O)c3c(C)[nH]c(C)c3C(=O)N3CCCCC3)CC2)c1	-6.7	.
c1cnc(SCCOc2cccc3ccccc23)nc1	.	/
Cc1ccc(/C=C/C(=O)N2CCN(c3ccc(F)cc3)CC2)o1	.	/
CC(=O)Nc1ccc(NC(=O)C2CC(=O)N(c3ccc(Cl)cc3)C2)cc1 (stereo not given)	.	/
COc1ccccc1Nc1cc(C(=O)N2CCc3ccccc3C2)c2ccccc2n1	-6.3	.
O=C(Nc1ccc(Cl)cc1)N(C1=NCCC1)c1ccc(OC(F)F)cc1	-5.7	.
CCOC(=O)COc1c(/C=N\O)cc(Cl)cc1OC	.	/
CC1CCN(S(=O)(=O)c2ccc(NC(=O)C3CSC4(C)CCC(=O)N34)cc2)CC1 (stereo not given)	.	.
CCc1ccc(NC(=O)C2C3/C=C\CCCCC32)cc1 (stereo not given)	.	5.8
Cc1ccc(CN(C)C2CCN(C)CC2)cc1	.	/
COc1ccc(Cl)cc1C(=O)OCC(=O)N(C)CC(=O)Nc1ccc(F)cc1	.	.
Cc1ccccc1COn1nnc2ccc(S(=O)(=O)N3CCOCC3)cc21	-6.66	.
COC(=O)C(Cc1ccc(OC(=O)c2ccccc2C)cc1)N1Cc2ccccc2C1=O (stereo not given)	-5.86	.
CN(CCOc1ccc(Br)cc1)C(=O)CNC(=O)c1ccc2ccccc2c1	-6.45	.
COc1ccc(Cn2c(=O)[nH]c3cc(C(=O)N4CCN(c5ccc(C(C)=O)cc5)CC4)ccc3c2=O)cc1	.	.
Cc1ccc(S(=O)(=O)NCc2c(-c3ccccc3)noc2C)cc1	.	/
COc1cccc(OCc2cc(C(=O)NCc3cnc4ccccn34)no2)c1	.	.
Cc1ccc2c(C)c(C(=O)NCCN3CCCC(O)C3)oc2c1C (stereo not given)	.	.
Cc1c(NC(=O)C(C)OC(=O)CCOc2ccccc2)c(=O)n(-c2ccccc2)n1C (stereo not given)	.	.
SMILES	KCNQ2 block	KCNQ2 enhance
CC12CCC(=O)N1C(C(=O)Nc1nc3ccc(Cl)cc3s1)CS2 (stereo not given)	-6	.
CCOc1cc(CNCCc2ccc(S(N)(=O)=O)cc2)ccc1OCc1ccccc1	.	/
CCc1ccc(NC(=O)c2nc(S(=O)(=O)Cc3ccccc3)ncc2Cl)cc1	.	.
COc1ccc(C(=O)NCc2nnc(SCC(=O)c3ccc(F)cc3)n2C)cc1OC	.	.
CC(C)Oc1cccc(-c2cc(C(=O)N3CCN(c4ncccn4)CC3)c3ccccc3n2)c1	-7.2	.
Cc1ccc(S(=O)(=O)c2cc3ccccc3nc2N)cc1	.	.
O=C(NCC1CCN(Cc2ccc(Cl)cc2)CC1)C1CCCN(c2ncnc3c2nc2n3CCCCC2)C1 (stereo not given)	-6.57	.
CCOc1ccccc1NC(=O)Nn1cnnc1	.	.
COc1cccc(NC(=O)CN(C)C(=O)c2cccc(S(=O)(=O)N3CCN(c4ccccc4)CC3)c2)c1	.	.
COc1ccccc1-n1c(CNC(=O)c2ccc(S(=O)(=O)N3CCCCC3)cc2)n[nH]c1=S	.	.
O=C(CCNC(=O)c1ccc(Br)cc1)Nc1ccccc1N1CCCC1	.	/
CCOc1ccccc1NC(=O)c1cc(-c2cc(OC)c(OC)c(OC)c2)nc2ccccc12	-6.11	.
Cc1ccc(-c2ccc(/C=N\NC(=O)c3cc4c(ccc5ccccc54)o3)o2)cc1[N+](=O)[O-]	.	.
Cc1ccccc1NC(=O)/C=C/c1ccc([N+](=O)[O-])s1	-5.7	.
CCOC(=O)C1(CCOc2ccccc2)CCN(Cc2cccc(OC)c2OC)CC1	.	/
Cc1cc(C)cc(NC(=O)CSc2nc(=O)n(CCCN3CCOCC3)c3c2CCCC3)c1	.	/
NS(=O)(=O)c1ccc(CCNC(=O)c2ccc3ccccc3n2)cc1	.	.
O=C(Cn1c(=O)n(Cc2ccco2)c(=O)c2c3c(sc21)CCCCC3)c1ccccc1	-5.7	.
COc1ccc(CNCC(O)(c2ccc(Cl)cc2)c2ccc(Cl)cc2)cc1OC	.	/
CN(C(=O)COC(=O)c1ccc(=O)n(Cc2ccccc2)n1)c1ccccc1	.	/
O=S(=O)(Nc1cccc(-c2nc3cccnc3s2)c1)c1ccc2c(c1)CCCC2	.	/
COc1ccccc1OCC(=O)N/N=C/c1cccc2cccnc12	.	.
Cc1cccc(C)c1NC(=O)CN(C)C(=O)c1ccccc1C(=O)N(C)Cc1ccccc1	-6.6	.
Cc1cccc(/C=C/c2onc(C)c2S(=O)(=O)N2CCC(C(=O)N3CCC(C)CC3)CC2)c1	.	/
C(=C\c1ccccc1)/CSc1nnc(-c2ccccc2)n1Cc1ccco1	-5.9	.
